According to PubChem BioAssay AID1903 (Southern Research Specialized Biocontainment Screening …, 2009):
Among all 310,000 compounds or so, about 1,200 (0.39%) were called active. How the calls were made is not given here. Not all results are given here. Results with a measured potency or affinity are listed apart.

Target: Large T antigen (Simian virus 40) (UniProt P03070)
Assay: SV40 large T antigen inhibitors, biochemical (AID 1903)
Conditions: SV40 large T antigen ATPase/helicase inhibition assay; at 20 µM; active compounds read high

Large T antigen (Simian virus 40), sequence (P03070 whole entry, looked up): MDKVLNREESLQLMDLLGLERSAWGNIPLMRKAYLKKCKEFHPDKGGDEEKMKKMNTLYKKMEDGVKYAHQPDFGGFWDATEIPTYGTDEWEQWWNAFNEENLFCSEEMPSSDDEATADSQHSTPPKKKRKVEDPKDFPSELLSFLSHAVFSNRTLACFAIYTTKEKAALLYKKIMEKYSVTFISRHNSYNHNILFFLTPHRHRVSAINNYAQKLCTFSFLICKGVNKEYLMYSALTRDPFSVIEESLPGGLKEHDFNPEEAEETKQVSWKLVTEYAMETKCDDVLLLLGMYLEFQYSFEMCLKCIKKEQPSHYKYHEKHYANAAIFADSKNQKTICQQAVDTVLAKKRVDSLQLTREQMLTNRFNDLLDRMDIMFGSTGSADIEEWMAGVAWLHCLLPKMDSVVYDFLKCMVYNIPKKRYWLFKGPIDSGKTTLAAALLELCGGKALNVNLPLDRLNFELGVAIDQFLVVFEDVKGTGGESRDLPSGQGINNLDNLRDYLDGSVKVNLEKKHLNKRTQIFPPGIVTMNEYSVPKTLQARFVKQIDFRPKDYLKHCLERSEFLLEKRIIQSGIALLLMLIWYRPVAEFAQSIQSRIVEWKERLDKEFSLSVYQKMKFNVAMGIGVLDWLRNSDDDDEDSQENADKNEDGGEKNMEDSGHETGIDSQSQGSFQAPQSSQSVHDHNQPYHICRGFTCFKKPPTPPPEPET

inhibition, inactive:
CN(CC(=O)Nc1ccc(F)cc1)C(=O)COC(=O)Cc1cccs1 8.61%
O=C(C1=NN[C@@H]2C(=O)N(c3cccc(F)c3)C(=O)[C@H]12)C(c1ccccc1)c1ccccc1 1.36%
Cn1cc(C(=O)c2cccc(Cl)c2)cc1/C=N\O -2.98%
CC(=O)c1ccc(OC(=O)CN2C(=O)c3ccccc3C2=O)cc1 14.1%
S=C(NCCc1ccccc1)N1CCCC1 7.81%
O=S(=O)(c1cccs1)N1CCN(c2ccc(Cl)cc2)CC1 2.25%
Oc1ccccc1N1CCN(C(=S)NCCc2ccccc2)CC1 7.92%
O=C(NC(=S)N1CCCCC1)c1cccs1 9.19%
O=C(CCC(=O)N1CCN(c2cccc(Cl)c2)CC1)c1cccs1 1.82%
O=S(=O)(c1cccs1)N1CCN(c2ccccc2)CC1 1.66%
O=C(NC(=S)N1CCN(c2ccc(F)cc2)CC1)c1cccs1 1.9%
CC(=O)c1ccc(N2CCN(C(=O)CCC(=O)c3cccs3)CC2)cc1 4.57%
CN1CCN(CCc2nc3cc(NC(=O)COc4ccc([N+](=O)[O-])cc4)ccc3n2C)CC1 16.7%
O=C(NCC1CCCO1)c1cn(-c2ccccc2)nc1-c1ccc(F)cc1 (stereo not drawn) 27.6%
COc1cc(S(=O)(=O)N2CCOCC2)cc(C(=O)c2nccn2C)c1OC -1.37%
CN(C(=O)COC(=O)CNC(=O)c1ccc(C(C)(C)C)cc1)c1c(N)n(Cc2ccccc2)c(=O)[nH]c1=O 6.23%
COc1cnc(-c2ccccn2)nc1Oc1cccc(Cl)c1 30.5%
Cc1ccc(-n2cccc2/C=C2/NC(=O)N(CC(=O)Nc3cccc(C)c3)C2=O)cc1 10.3%
Cc1cccc(NC(=O)CN2C(=O)N/C(=C\c3cccn3-c3cccc(C(=O)O)c3)C2=O)c1 3.89%
COC(=O)C1CCN(Cc2ccc(C)cc2)CC1 3.14%
N#C/C(=C/Nc1ccccc1F)S(=O)(=O)c1ccc(Cl)cc1 -5.3%
COc1ccc(-c2cnnn2-c2ccc(NC(=O)/C=C/c3ccc(OC)c(OC)c3)cc2)cc1 4.37%
CC(Oc1ccc(Cl)cc1Cl)C(=O)NCCCN(C)C (stereo not drawn) 13.2%
O=C(O)Cc1ccc(O)c(F)c1 11.8%
O=C(O)c1ccc(-c2ccc(OS(=O)(=O)c3ccccc3F)cc2)cc1 -2.26%
CC(=O)Nc1ccc(S(=O)(=O)N2CCN(Cc3cccnc3)CC2)cc1 0.357%
Cc1scc(C(=O)NNC(=S)NCC2CCCO2)c1-c1ccccc1 (stereo not drawn) 11.4%
Cc1nnc(C)n1/N=C/c1ccc(O)cc1 -1.45%
CN=c1scc(-c2cccs2)n1/N=C/c1ccccc1O 6.26%
CN=c1scc(C)n1/N=C/c1ccc2c(c1)OCO2 11.5%
CCN=c1scc(-c2ccco2)n1/N=C/c1ccc(OC)c(O)c1 19.6%
CN=c1scc(C)n1/N=C/c1ccc(O)c(O)c1O 7.3%
CCN=c1scc(-c2ccco2)n1/N=C/c1ccc(O)cc1 11.2%
CC1Oc2ccccc2N(CC(=O)N2CCCC2)C1=O (stereo not drawn) 2.95%
O=C1Cn2c(nc3ccccc32)N1c1ccccc1F 5.32%
Cc1cc[n+](CC(=O)Nc2ccccc2)cc1 -1.49%
COc1ccc(Nc2nc(N)c([N+](=O)[O-])c(NCc3ccccc3)n2)cc1 2.61%
CCCC12CN(C(=O)c3ccc(OC)cc3)CC(C)(CN(C(=O)c3ccc(OC)cc3)C1)C2=O 14.8%
COc1ccc(CONc2ncnc3nonc23)cc1[N+](=O)[O-] 24.5%
O=c1c(O)c(-c2cc(O)c(O)c(O)c2)oc2cc(O)cc(O)c12 14.3%
O=c1c(O)c(-c2ccc(O)cc2)oc2cc(O)cc(O)c12 2.71%
O=c1cc(-c2ccccc2)oc2cc(O)cc(O)c12 3.39%
O=c1cc(-c2ccc(O)cc2)oc2cc(O)cc(O)c12 5.06%
Cc1cccc(/C=C2\CCC(C3CCCC3)C2=O)c1 (stereo not drawn) 1.68%
CCN(CC)C(=O)c1cc(Cl)ccn1 -2.78%
O=C(NCC1CCCO1)c1cc(S(=O)(=O)Nc2ccc(Br)cc2)ccc1Cl (stereo not drawn) -4.53%
CCOC(=O)C1C(=O)NC(SC)=C(C#N)C1c1ccccc1F (stereo not drawn) 13.4%
COC(=O)C1C(=O)NC(SC)=C(C#N)C1c1ccccc1F (stereo not drawn) 10.2%
COc1ccccc1/C=C(/C(=O)OCC(=O)Nc1cc(C)ccc1C)c1ccccc1 5.11%
CC1CN=C(Nc2cccc(S(=O)(=O)N(C)C)c2)S1 (stereo not drawn) 21.1%
CCOC(=O)C(=CNc1ccc(NC2=NCC(C)S2)cc1)C(=O)OCC (stereo not drawn) 12%
Cc1cccc2cc3c(nc12)-c1ccccc1C3=O 7.99%
Cc1ccc(Cl)c(OC(=O)C2CSC3(C)CCC(=O)N23)c1 (stereo not drawn) 28%
CC(C)Sc1nc2ccccc2n1CC(=O)NCc1ccc2c(c1)OCO2 10.4%
O=C(O)/C=C/c1cnn(-c2ccccc2)c1 6.6%
O=C(c1cnn(-c2ccccc2)c1)c1ccccc1O -1.98%
CCN(CC)S(=O)(=O)c1ccc(N=Nc2c(N)[nH]c(=O)[nH]c2=O)cc1 12.4%
O=C(CCn1c(=S)[nH]c2ccccc2c1=O)NCCc1ccccc1 4.97%
O=C(CCn1c(=S)[nH]c2ccccc2c1=O)NCCc1ccc(Cl)cc1 7.2%
CC(=O)NC(CC(=O)N1CCCC1)c1ccccc1 (stereo not drawn) 21.8%
O=C(NCc1ccc2c(c1)OCO2)c1ccc2c(c1)S(=O)(=O)c1ccccc1C2=O 0.8%
Cn1c(=O)oc2cc(S(=O)(=O)NC3CCCCCCC3)ccc21 -1.85%
Cn1c(=O)oc2cc(S(=O)(=O)NC3CCCCC3)ccc21 -17.1%
